Activity calls are given as the source filed them. Unless noted, how the calls were made is not given here.
Assays:
[1] = test system: Wnt5a (protein binding on small-molecule microarray); experiment: small molecules binding Wnt5a protein – biophysical, small-molecule microarray, 635/667 nm fluorescence, primary screen (AID 1142); settings: 635 nm fluorescence, higher = more signal;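 further: fluorescence read at 667 nm with signal to noise per printed feature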
[2] = ATP-based viability of Huh7 replicon cells – cell-based, CellTiter-Glo luminescence, basal, 48 h, cytotoxicity control for HCV replication inhibitor project, primary screen (AID 1143); settings: higher = more signal, called active from +8 up or from −8 down;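 further: Huh7 hepatoma cells carrying a hepatitis C replication reporter with no stimulus; test concentration not given here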
[3] = Pseudomonas biofilm growth suppression – PAO1 strain, BacTiter-Glo luminescence, LB-PBS, primary screen (AID 1144); settings: P. aeruginosa PAO1 biofilm, 12 h, higher = more signal
[4] = basal CRE-LacZ reporter activity in PC12 – cell-based, unstimulated, primary screen (AID 1145); settings: no forskolin, luminescence, 4.5 h, higher = more signal, called active from +8 up or from −8 down
[5] = forskolin-driven CRE-LacZ activity in PC12 – cell-based, CRE-LacZ reporter, forskolin-stimulated, primary screen (AID 1146); settings: luminescence, 4.5 h, higher = more signal, called active from +8 up or from −8 down;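 further: PC12 cells with 6xCRE LacZ reporter stimulated by forskolin 10 µM; beta-galactosidase reporter signal reflecting CREB driven transcription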
[6] = biological target: Streptavidin (Streptomyces avidinii) (UniProt P22629); experiment: compounds binding control protein streptavidin – biophysical, small-molecule microarray, 635/667 nm fluorescence, artefact control for SMM compound annotation, primary screen (AID 1147); settings: higher = more signal;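 further: signal reflects streptavidin binding to arrayed compounds as a control protein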
[7] = probe aInhba binding on compound microarray – biochemical, small-molecule microarray, 635/667 nm fluorescence, primary screen (AID 1148); settings: higher = more signal;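 further: score merges 667nm spot fluorescence with signal-to-noise for antibody binding to printed compounds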
Torsin-1A (Homo sapiens) [8] = biological target: Torsin-1A (Homo sapiens) (UniProt O14656); experiment: TOR1A wild-type binding on microarray – cell lysate, small-molecule microarray, lysate, 635/667 nm, primary screen (AID 1149); settings: COS7 hTOR1A-WT lysate, 635 nm fluorescence, higher = more signal
Torsin-1A (Homo sapiens) [9] = biological target: Torsin-1A (Homo sapiens) (UniProt O14656); experiment: torsin A mutant lysate binding on microarrays – cell lysate, small-molecule microarray, COS7 lysate, 635/667 nm fluorescence, primary screen (AID 1150); settings: COS7 hTOR1A mutant lysate, 635 nm fluorescence, higher = more signal;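 further: score pools 667 nm emission and signal to noise measuring lysate protein binding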
[10] = test system: Sonic hedgehog protein (Shh); experiment: Sonic hedgehog microarray binding compounds – biochemical, small-molecule microarray, 635/667 nm fluorescence, primary screen (AID 1151); settings: 635 nm fluorescence, higher = more signal;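 further: Shh protein binding to compounds spotted on small-molecule microarray slides; score combines spot fluorescence intensity with signal-to-noise across triplicate slides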
[11] = optical density shifts of acrAB sulA E. coli – strain DRC41, OD650, 48 h, E. coli filamentation inducer project, primary screen (AID 1152); settings: higher = more signal, called active from +8 up or from −8 down;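 further: E. coli MC1000 strain DRC41 lacking acrAB efflux pump and sulA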
[12] = probe aLefty1 binding on compound microarray – biochemical, small-molecule microarray, 635/667 nm fluorescence, primary screen (AID 1153); settings: higher = more signal;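 further: score merges spot fluorescence with signal-to-noise ratio from the scanned slide images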
[13] = plasmodial surface anion channel blockers, osmotic lysis – cell-based, P. falciparum Indochina, OD700, 1 h, primary screen (AID 1154); settings: P. falciparum Indochina infected RBC osmotic lysis, higher = more signal, called active from +8 up or from −8 down
[14] = plasmodial surface anion channel blockers, osmotic lysis – cell-based, P. falciparum Indochina, OD700, 2 h, primary screen (AID 1155);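 further: lysis reports solute entry through the parasite surface anion channel PSAC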; settings: P. falciparum Indochina infected erythrocytes, higher = more signal, called active from +8 up or from −8 down
[15] = changes in parasitized red cell lysis, either direction – P. falciparum Indochina, OD700, 3 h, PSAC antagonist project, primary screen (AID 1156); settings: P. falciparum-infected erythrocytes, osmotic lysis, higher = more signal, called active from +8 up or from −8 down
[16] = plasmodial surface anion channel blockers, osmotic lysis – cell-based, P. falciparum Indochina, OD700, 18 h, primary screen (AID 1157); settings: P. falciparum Indochina infected erythrocytes, osmotic lysis OD700, 18 h; higher = more signal, called active from +8 up or from −8 down
[17] = S6 kinase pathway phospho-S6 level changes – cell-based, A549, cytoblot, luminescence, serum-stimulated, primary screen (AID 1158); settings: 5 h, higher = more signal;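 further: serum-stimulated A549 lung adenocarcinoma cells; signal is phosphorylated S6 detected by cytoblot immunostaining with HRP secondary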
[18] = biological target: NADPH oxidase 2 (Homo sapiens) (UniProt P04839); experiment: compounds shifting NOX2 Amplex Red fluorescence – cell-based, HEK293-NOX2, PMA-stimulated, NOX inhibitor project, primary screen (AID 1159); settings: 45 min, higher = more signal, called active from +8 up or from −8 down; further: test concentration not given here
[19] = biological target: NADPH oxidase 4 (Homo sapiens) (UniProt Q9NPH5); experiment: compounds shifting NOX4 Amplex Red fluorescence – cell-based, HEK293-NOX4, tetracycline-induced, NOX inhibitor project, primary screen (AID 1160); settings: HEK293-NOX4, Amplex Red H2O2 fluorescence, 45 min; higher = more signal, called active from +8 up or from −8 down
[20] = biological target: NADPH oxidase 5 (Homo sapiens) (UniProt Q96PH1); experiment: compounds shifting NOX5 Amplex Red fluorescence – cell-based, HEK293-NOX5, NOX inhibitor project, primary screen (AID 1161); settings: HEK293-NOX5, ionomycin, 45 min, higher = more signal
NADPH oxidase 5 (Homo sapiens), sequence (Q96PH1 whole entry, looked up): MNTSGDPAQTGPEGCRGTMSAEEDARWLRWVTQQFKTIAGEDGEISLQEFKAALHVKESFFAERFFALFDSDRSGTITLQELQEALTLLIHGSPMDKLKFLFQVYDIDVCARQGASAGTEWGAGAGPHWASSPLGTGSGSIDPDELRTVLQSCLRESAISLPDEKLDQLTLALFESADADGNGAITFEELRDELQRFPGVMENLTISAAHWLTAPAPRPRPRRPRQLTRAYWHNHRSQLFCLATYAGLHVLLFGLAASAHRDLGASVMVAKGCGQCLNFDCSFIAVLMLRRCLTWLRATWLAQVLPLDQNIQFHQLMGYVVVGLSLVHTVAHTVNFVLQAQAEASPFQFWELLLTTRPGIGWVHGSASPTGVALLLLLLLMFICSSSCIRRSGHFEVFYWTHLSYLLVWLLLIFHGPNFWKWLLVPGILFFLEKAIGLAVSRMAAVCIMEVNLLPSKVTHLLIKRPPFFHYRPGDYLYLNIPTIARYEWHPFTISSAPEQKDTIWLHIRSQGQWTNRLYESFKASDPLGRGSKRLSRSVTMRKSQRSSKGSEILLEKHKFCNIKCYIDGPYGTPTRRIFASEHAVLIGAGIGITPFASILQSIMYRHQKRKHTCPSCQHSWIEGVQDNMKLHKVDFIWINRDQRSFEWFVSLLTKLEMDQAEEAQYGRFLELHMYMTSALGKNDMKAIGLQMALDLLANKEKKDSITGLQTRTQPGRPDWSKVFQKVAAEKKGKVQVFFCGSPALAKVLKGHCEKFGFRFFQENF

Torsin-1A (Homo sapiens), sequence (O14656 whole entry, looked up): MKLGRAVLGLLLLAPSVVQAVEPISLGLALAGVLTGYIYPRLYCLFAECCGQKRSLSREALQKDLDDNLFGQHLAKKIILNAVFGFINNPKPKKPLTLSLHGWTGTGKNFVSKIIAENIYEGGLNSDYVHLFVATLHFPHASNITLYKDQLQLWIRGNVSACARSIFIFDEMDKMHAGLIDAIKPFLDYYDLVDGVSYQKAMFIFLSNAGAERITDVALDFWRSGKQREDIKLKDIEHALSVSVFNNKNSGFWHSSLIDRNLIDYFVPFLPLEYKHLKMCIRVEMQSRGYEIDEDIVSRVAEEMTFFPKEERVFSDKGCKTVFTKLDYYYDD
NADPH oxidase 4 (Homo sapiens), sequence (Q9NPH5 whole entry, looked up): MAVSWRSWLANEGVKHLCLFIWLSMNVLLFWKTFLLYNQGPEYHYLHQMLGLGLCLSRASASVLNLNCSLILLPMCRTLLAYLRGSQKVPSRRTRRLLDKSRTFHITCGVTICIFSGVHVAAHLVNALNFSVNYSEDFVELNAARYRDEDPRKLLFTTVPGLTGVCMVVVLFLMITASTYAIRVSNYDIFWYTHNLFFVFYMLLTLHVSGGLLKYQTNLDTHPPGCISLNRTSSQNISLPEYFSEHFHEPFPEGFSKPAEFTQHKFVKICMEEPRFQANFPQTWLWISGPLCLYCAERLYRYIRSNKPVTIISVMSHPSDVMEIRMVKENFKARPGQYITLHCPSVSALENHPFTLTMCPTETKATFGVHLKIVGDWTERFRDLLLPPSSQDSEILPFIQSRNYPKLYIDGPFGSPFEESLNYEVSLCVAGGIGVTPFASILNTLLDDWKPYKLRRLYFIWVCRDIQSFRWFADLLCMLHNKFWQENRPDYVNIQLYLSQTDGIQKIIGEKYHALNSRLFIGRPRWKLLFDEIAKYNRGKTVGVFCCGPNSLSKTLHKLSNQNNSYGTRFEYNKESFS
NADPH oxidase 2 (Homo sapiens), sequence (P04839 whole entry, looked up): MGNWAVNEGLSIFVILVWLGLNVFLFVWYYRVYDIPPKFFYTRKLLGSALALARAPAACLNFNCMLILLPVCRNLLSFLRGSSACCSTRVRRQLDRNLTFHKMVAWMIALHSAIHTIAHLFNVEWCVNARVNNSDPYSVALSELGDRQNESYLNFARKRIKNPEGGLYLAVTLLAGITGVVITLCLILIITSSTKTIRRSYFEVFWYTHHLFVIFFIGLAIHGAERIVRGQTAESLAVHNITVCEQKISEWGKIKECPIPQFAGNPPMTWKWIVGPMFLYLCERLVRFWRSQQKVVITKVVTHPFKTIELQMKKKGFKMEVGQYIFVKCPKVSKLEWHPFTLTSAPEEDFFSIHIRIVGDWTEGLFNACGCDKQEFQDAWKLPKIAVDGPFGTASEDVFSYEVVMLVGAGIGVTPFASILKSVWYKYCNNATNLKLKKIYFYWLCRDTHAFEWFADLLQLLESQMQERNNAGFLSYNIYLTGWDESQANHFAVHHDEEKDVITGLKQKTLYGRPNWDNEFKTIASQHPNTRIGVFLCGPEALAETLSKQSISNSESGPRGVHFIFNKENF
Streptavidin (Streptomyces avidinii), sequence (P22629 whole entry, looked up): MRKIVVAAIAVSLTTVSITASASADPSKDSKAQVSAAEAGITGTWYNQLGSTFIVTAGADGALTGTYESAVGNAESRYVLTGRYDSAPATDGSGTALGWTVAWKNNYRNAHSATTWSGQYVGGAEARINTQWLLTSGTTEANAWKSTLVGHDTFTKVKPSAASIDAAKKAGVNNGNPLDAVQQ

Row | Compound | composite z-score [1] | z-score [2] | z-score [3] | z-score [4] | z-score [5] | composite z-score [6] | composite z-score [7] | composite z-score (Torsin-1A (Homo sapiens) [8]) | composite z-score (Torsin-1A (Homo sapiens) [9]) | composite z-score [10] | z-score [11] | composite z-score [12] | z-score [13] | z-score [14] | z-score [15] | z-score [16] | z-score [17] | z-score [18] | z-score [19] | z-score [20]
1 | C=CC[C@@H]1C=C[C@H](ON=C[C@@H](C)[C@H](OCc2ccccc2)C(C)C)[C@@H](CO)O1 | -0.2 | -1.39 (inactive) | 0.787 (inactive) | 1.31 (inactive) | 0.3 (inactive) | -1.32 | -0.238 | -0.617 | -0.396 | -0.119 | -0.144 (inactive) | -0.193 | 1.64 (inactive) | 0.0178 (inactive) | -0.667 (inactive) | 0.197 (inactive) | -0.544 | -0.55 (inactive) | -0.301 (inactive) | -1.48
2 | CCOC(=O)[C@H](Cc1ccccc1)NC(=O)CCC1CC(OC(=O)NCc2ccc3c(c2)OCO3)CC2(CCCC(COC(=O)NCCC(C)C)O2)O1 (stereo not given in full) | 0.403 | -1.05 (inactive) | -0.749 (inactive) | -0.254 (inactive) | 0.0924 (inactive) | 0.789 | 0.0471 | 0.399 | 0.418 | 1.74 | 0.241 (inactive) | -0.0162 | 25.3 (active) | 11.5 (active) | 1.26 (inactive) | 1.5 (inactive) | 0.274 | 1.3 (inactive) | 0.25 (inactive) | 0.277
3 | C[C@H]1Cc2c(COc3ccccc3)nc3c(c2CO1)CN(CCOc1ccccc1)CC3 | 0.0543 | -0.491 (inactive) | -1.96 (inactive) | 3.54 (inactive) | -0.632 (inactive) | 0.426 | -0.157 | 0.53 | 0.217 | 1.21 | 0.49 (inactive) | 0.2 | 3.74 (inactive) | 0.484 (inactive) | 1.68 (inactive) | 0.908 (inactive) | 0.44 | 0.539 (inactive) | 0.191 (inactive) | -0.00428
4 | CO[C@H]1COC(=O)[C@H](C)NC(=O)[C@@H](C)COC(=O)[C@H]2CCCN2C(=O)CC=C[C@H]1C | 0.139 | 0.191 (inactive) | -0.312 (inactive) | -0.906 (inactive) | -0.432 (inactive) | -0.323 | -0.121 | -0.0249 | 0.182 | 1.4 | -0.0911 (inactive) | -0.194 | 0.551 (inactive) | 0.453 (inactive) | 0.603 (inactive) | 0.293 (inactive) | 0.203 | -0.752 (inactive) | 0.0917 (inactive) | 0.363
5 | CO[C@@H]1COC(=O)CC=C[C@H](C)[C@H](OC)COC(=O)[C@H](C)NC(=O)CC=C[C@H]1C | -0.0631 | -0.0558 (inactive) | 0.938 (inactive) | 0.159 (inactive) | -0.463 (inactive) | -0.369 | -0.133 | 1.57 | 0.63 | 2.09 | 0.525 (inactive) | -0.012 | 0.0859 (inactive) | 0.0159 (inactive) | 0.704 (inactive) | 0.107 (inactive) | -0.0908 | -0.402 (inactive) | -0.249 (inactive) | -0.159
6 | CCCNC(=O)OC[C@H]1O[C@H](c2ccccc2)C=C[C@@H]1Oc1ccc(OC)cc1 | -0.0663 | -0.234 (inactive) | 0.404 (inactive) | 0.735 (inactive) | -0.353 (inactive) | 1.48 | -0.0719 | -0.131 | 0.144 | 0.0199 | 0.604 (inactive) | -0.092 | 0.906 (inactive) | 0.141 (inactive) | -0.353 (inactive) | 0.0261 (inactive) | 0.136 | 1.35 (inactive) | -0.438 (inactive) | -1.9
7 | CC(C)C[C@H](NC(=O)CCC1CC(OC(=O)NCc2cccc3ccccc23)CC2(CCCC(COC(=O)NCc3ccccc3)O2)O1)C(=O)NCC(c1ccccc1)c1ccccc1 (stereo not given in full) | 0.451 | -0.363 (inactive) | -0.434 (inactive) | -0.258 (inactive) | 0.728 (inactive) | 0.396 | -0.0963 | 0.317 | 0.0582 | 0.954 | 0.576 (inactive) | -0.29 | 8.07 (active) | 1.33 (inactive) | -1.22 (inactive) | 0.688 (inactive) | -0.71 | 0.871 (inactive) | 0.194 (inactive) | -0.0969
8 | COC(=O)[C@H]1O[C@@H](c2c(OC)c(OC)c(C)c(OC)c2OC)[C@H](C)[C@@H](O)[C@H]1C | 0.2 | 0.299 (inactive) | -0.895 (inactive) | 0.564 (inactive) | 1.12 (inactive) | 0.353 | 0.141 | 0.859 | 0.295 | 0.434 | 0.855 (inactive) | -0.0505 | 0.516 (inactive) | 0.183 (inactive) | 0.92 (inactive) | 0.587 (inactive) | 0.817 | 0.933 (inactive) | 0.792 (inactive) | 0.194
9 | O=C1C2=CC[C@H]3C(=O)N(c4cccc(Oc5ccccc5)c4)C(=O)[C@H]3[C@H]2[C@H](O)[C@@H]2O[C@H]12 | 0.0049 | -6.01 (inactive) | 0.478 (inactive) | 0.699 (inactive) | 19.7 (active) | 0.284 | -0.239 | 0.181 | -0.111 | 0.264 | -0.462 (inactive) | -0.103 | -0.0001 (inactive) | -0.295 (inactive) | -0.081 (inactive) | 0.157 (inactive) | -0.194 | 0.042 (inactive) | 0.605 (inactive) | 0.4

From PubChem BioAssay
